Structures are written as SMILES. About 8,600 (12%) of roughly 69,000 compounds showed an effect of 50% or more. Only a selection was taken, and strong results are over-represented in it overall.

In this assay the test system is Plasmodium berghei. Kind of assay: Screen against P. berghei liver stage (PbLuc), transformed with Luciferase, at 10uM. It is filed as functional, HepG2. The conditions noted are these: tested at 10 uM.
With `Cc1cc(C)n(CC(C)CNC(=O)NCc2c(C)cc(C)[nH]c2=O)n1` (stereo not given), the INHIBITION stood at 42.3%.

For `Cc1ncc(CNCC2CCC(C(N)=O)CC2)n1-c1ccccc1` (stereo not given), the INHIBITION is 30.8%. The figure for `Cc1nnc(C(NS(=O)(=O)c2cc(C)c(F)cc2F)C(C)C)[nH]1` (stereo not given) is 38.9%; for `CS(=O)(=O)N1CCC(NC(=O)COc2ccc(Br)cc2Cl)CC1` it is 45.1%. Under `O=C(NC1CCC1)[C@H]1C[C@@H]2[C@@H](C1)OCCN2CC1CC1` stands 36.4%; under `Cc1cnn(CCNCc2ccc(S(C)(=O)=O)cc2)c1`, -13.1%.

With `NC(=O)C1CN(C(=O)Nc2cc(Cl)cc(Cl)c2)CCO1` (stereo not given), the INHIBITION is given as 88.4%.

For the compound `COCCN1C[C@H]2CCC[C@@H](CNc3ncccn3)[C@H]2C1`, the INHIBITION came to 77.4%. Under `N#CCCn1cnc2c(F)cc(Br)cc2c1=O` stands 53.9%; under `COCCN1C(=O)CCC12CCC(NCc1nccs1)CC2` (stereo not given), 10.5%. With `CC(C)Cc1cc(C(=O)NC(C)(C)CN2CCCCCC2)on1`, the INHIBITION came out at 58.7%.

For `CS(=O)(=O)N1CCc2nc(NC(=O)Nc3c(F)cccc3F)sc2C1`, the INHIBITION amounted to 9.54%. Take `COc1ccccc1C(O)CNC(=O)Nc1cccnc1OC` (stereo not given): the INHIBITION was found to be -13.5%. Under `CC(C)c1nc(NS(=O)(=O)c2ccccc2Cl)no1` stands 2.61%; under `O=C(C1CCOc2ccccc2C1)N1Cc2cnn(CCO)c2C1` (stereo not given), 27.6%; under `Cc1c(NC(=O)c2cccc(Br)c2)c(C(=O)N(C)C)nn1C`, 45.8%.

In the case of `CC(C)(C)c1cc(NC(=O)CN2CCC(N3CCNC3=O)CC2)on1`, the INHIBITION was determined as 3.73%. Under `COc1cc(-c2cc(-c3ccn(C)c3)nc(N)c2C#N)cc(OC)c1O` stands 71.2%. Under `Cc1cccc(C(C)NCC2CCS(=O)(=O)CC2)c1` (stereo not given) stands 64.4%; under `CCCS(=O)(=O)N1CCC2(CN(c3ccsc3)C(=O)CN2C)C1` (stereo not given), -24.2%; under `O=C(c1cc(F)ccc1F)C1CCN(C(=O)c2cnccn2)CC1`, 3.73%. The figure for `CC(C)CN1C(=O)C2(CCN(Cc3ccsc3)C2)c2ccccc21` (stereo not given) is 32.2%; for `CC(C)NC(=O)N1CCC(c2nnc3n2CCNC3)CC1` it is 59.8%; for `O=C(NCCCn1nc2ccccn2c1=O)NCc1ccccc1` it is -9.76%.

As to `Cc1noc(NC(=O)c2ccc(Br)s2)n1`, the INHIBITION turned out to be 85.9%. Under `CNC(=O)[C@H]1CO[C@H]2CCN(c3ncc(F)cn3)C[C@H]2C1` stands 3.58%.

Regarding `CCN(C)c1ccc(CNC(=O)CCn2cc(C)cn2)cc1F`, the INHIBITION is 12.8%.

Take `Cc1sc2ncnc(N3CCCC3Cn3cccn3)c2c1C` (stereo not given): the INHIBITION came to -53%. Under `Cc1nc2c(c(NCc3cc4ccccc4s3)n1)CCNCC2` stands 46.1%; under `CC(NC(=O)c1ccc(CS(C)(=O)=O)o1)c1ccc(F)c(F)c1` (stereo not given), 12.3%; under `Cn1nccc1NC(=O)Cn1ccc(-c2ccc3c(c2)OCO3)n1`, 43.4%.

For `CN(C)S(=O)(=O)c1ccc(-c2nc(C#N)c(NC3CC3)o2)o1`, the INHIBITION worked out at 15.4%. On to `CCc1nccn1C1CCCN(C(=O)c2ccnc(N(C)C)c2)C1` (stereo not given), for which the INHIBITION worked out at 65.85%. The figure for `COc1ccc(CN2CCc3[nH]nc(C(=O)N(C)C)c3C2)cc1` is 21.1%. The figure for `Cc1ccnc(N2CCCC(c3nccn3C(C)C)C2)n1` (stereo not given) is 15.8%. Under `CN(C)C(=O)COCC1CN(S(C)(=O)=O)Cc2ncn(C)c21` (stereo not given) stands 38.2%; under `CCNc1ccnc(NCc2cn3nc(C)sc3n2)n1`, -49.3%.

Take `CCn1ccnc1CN(C)C1CCCN(Cc2ccccc2F)C1` (stereo not given): the INHIBITION is given as -11.3%. Under `Nc1ccc(C(=O)N2C[C@H]3CC[C@@H](C2)N(Cc2ccccc2)C3)cn1` stands -20.8%; under `CCC1c2cccn2CCN1C(=O)c1cc(OC)nc(OC)n1` (stereo not given), 19.7%; under `CCn1ccnc1CN1CCN(CC(O)c2ccc(OC)cc2)CC1` (stereo not given), 0.8%. Under `O=C(NC(c1ccccc1)c1cccnc1)C1CC1` (stereo not given) stands 25.8%; under `CC(C)(C)c1noc(CN2CCCCC2Cn2cncn2)n1` (stereo not given), 39.15%. Under `CC(C)Cc1cc(C(=O)NCCc2nnc(N)s2)n(C)n1` stands -24.7%; under `CC(C)c1nsc(N2CCCOCC2)n1`, 61.6%; under `CC(C)C(=O)N1Cc2ccccc2CC2(CCCN2C)C1` (stereo not given), 37.5%.

For the compound `CCc1ccc(CN2CCC3(CC2)CNC(=O)CO3)o1`, the INHIBITION is listed as 33.7%. The figure for `CSc1[nH]nc(NC(=O)c2cccnc2)c1C#N` is -35.5%; for `COc1ccc(Cc2nc3c([nH]2)CC(C)(C)CNC3=O)c(OC)c1` it is 16.8%; for `O=C(Nc1nccs1)c1csc(NC2CCCC2)n1` it is 80.9%. For `Cc1cc(CN2CCN(Cc3cnc4c(c3)c(C)nn4C)CC2)on1`, the INHIBITION was 11.5%. Take `CCOC(=O)c1cnn(C2CCN(C(=O)CCC(C)C)CC2)c1N`: the INHIBITION was 38.3%. As for `Cc1ccnc(C2CN(c3ccnc(C)n3)C2)n1`, the INHIBITION is given as 28.6%. The figure for `Cc1cc(C(=O)Nc2cc(C3CC3)n[nH]2)c2c(C)nn(C)c2n1` is 0.991%; for `Cc1cc(CSCc2csc(CS(C)(=O)=O)n2)no1` it is 19.4%; for `COc1cccc(CNC(C)c2ccc(-n3ccnc3)cc2)c1OC` (stereo not given) it is 35%. On to `CCc1nc2c(c(NC3CC3)n1)CCN(C(=O)N1CCN(C)CC1)CC2`, for which the INHIBITION was 7.65%.

For the compound `Cn1cc(CN2CCCCC2c2ccc(-c3cccc(Cl)c3)nc2)cn1` (stereo not given), the INHIBITION is on record as 57.3%.

On to `CCO[C@H]1C[C@@H](O)C12CCN(C(=O)CCN1CCCC1=O)CC2`, for which the INHIBITION is recorded as 14.5%. The figure for `CCN(c1ccsc1C(=O)N1CCCCC1)S(=O)(=O)c1ccccc1` is -10.8%; for `CCn1cc(C(=O)N(C)[C@@H]2CC[C@@H](N3CCCC3)[C@@H]2O)c(C)n1` it is 12.335%. In the case of `Cc1cc(CC(=O)NC2CCCN(c3ccccc3F)C2=O)n[nH]1` (stereo not given), the INHIBITION is on record as 13.6%.

On to `Cc1cc2nc(C(C)C)cc(N3CCC(N(C)C)C3)n2n1` (stereo not given), for which the INHIBITION is reported as 17.7%.

Consider `Cc1csc(N2CCN(C(=O)C(C(C)C)n3cncn3)CC2)n1` (stereo not given), for which the INHIBITION amounted to 17.4%. The figure for `CC(C)N(CC(N)=O)Cc1csc(COc2ccc(F)cc2)n1` is 81.5%; for `Cc1nc(CNC(=O)N2CCCC(c3ncc[nH]3)C2)sc1C` (stereo not given) it is 23.5%; for `CN1[C@H](Cn2cccn2)C[C@@H]2CN(Cc3cccs3)CC[C@@H]21` it is 28.3%. The figure for `O=C(O)CC1COCCN1Cc1ccccc1OCCc1ccccc1` (stereo not given) is 1.95%; for `Cc1cc2c(cc1Cl)C=CC1(CCN(C(=O)N3CCOCC3)CC1)O2` it is 89.9%. The figure for `O=C1COc2cc(C(=O)NCc3ccc(Cl)s3)ccc2N1` is 16.8%.

(Values after ChEMBL document CHEMBL4513216, “Probing the Open Global Health Chemical Diversity Library for Multistage-Active Starting Points for Next-Generation Antimalarials” (ACS Infect Dis, 2020).)
